# High-throughput results (PubChem)
# Rv3671c inh: Rv3671c (M. tuberculosis) protease inhibition; AID 2606; inhibition, % at 5.96 µM; 0.048% of 320,000 active; in the data active means inhibition above about 38%;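 further: extracellular domain of Rv3671c used as enzyme; 0% = enzyme with DMSO and 100% = no enzyme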
# Target sequence (P9WHR9 whole entry, looked up, the tested form may be a part): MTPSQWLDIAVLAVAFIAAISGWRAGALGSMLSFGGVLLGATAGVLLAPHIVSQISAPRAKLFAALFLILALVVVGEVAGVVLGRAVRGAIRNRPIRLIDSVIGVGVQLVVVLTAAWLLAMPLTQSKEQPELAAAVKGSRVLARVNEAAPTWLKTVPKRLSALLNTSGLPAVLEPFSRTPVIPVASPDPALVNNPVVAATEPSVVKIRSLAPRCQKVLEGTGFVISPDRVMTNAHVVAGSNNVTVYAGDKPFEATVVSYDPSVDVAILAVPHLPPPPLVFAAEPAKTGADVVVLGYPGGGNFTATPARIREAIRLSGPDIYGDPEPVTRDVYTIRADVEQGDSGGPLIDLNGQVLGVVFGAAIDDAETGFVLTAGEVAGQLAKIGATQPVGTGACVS
# FBA Mtb inh: inhibitors of M. tuberculosis fructose-bisphosphate aldolase; P9WQA3; purified M. tuberculosis FBA, fluorescence read-out; inhibition, % at 1 µM; 2.3% of 360,000 active; AID 588726;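 further: 0% = vehicle and 100% = reference inhibitor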
# Vc quorum ag: inducers of Vibrio cholerae quorum light production without autoinducers; V. cholerae BH1578 lux reporter, luminescence, 6 h; activation, % at 18.7 µM; 0.16% of 350,000 active; AID 588436; in the data active means activation mostly above about 9.7%, no sharp cut-off
# RecA splice inh: inhibitors of M. tuberculosis RecA intein splicing; AID 2221; inhibition, % (test concentration not listed); cell-free RecA intein splicing, fluorescence; 0.75% of 290,000 active; in the data active means inhibition above about 30%;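 further: 0% = vehicle wells and 100% = reference inhibitor control wells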
# GDH-TPI counter-1: counter-screen for M. tuberculosis FBA inhibitors: GDH-TPI coupled enzymes; GDH-TPI coupled enzyme counterscreen, NADH absorbance; inhibition, % at 4.8 µM; 1.2% of 360,000 active; in the data active means inhibition above about 30%;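 further: 0% = DMSO wells and 100% = wells lacking the enzyme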
# UGM FP inh: Mtb UDP-galactopyranose mutase inhibition; purified UGM, fluorescence polarization probe displacement; 0.06% of 320,000 active; P9WIQ1; inhibition, % at 10 µM; in the data active means inhibition above about 10%, passing the limit was not always enough
# Mtb FBA confirm: confirmation of M. tuberculosis fructose-bisphosphate aldolase inhibitors; shares compounds with FBA Mtb inh; purified M. tuberculosis FBA, fluorescence read-out; inhibition, % at 1 µM; 78% of 5,600 active;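 further: 0% = vehicle wells and 100% = reference inhibitor wells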
# GDH-TPI counter-2: counter-screen for M. tuberculosis FBA inhibitors: GDH-TPI coupled enzyme inhibition; GDH-TPI coupled enzyme counterscreen, fluorescence; inhibition, % at 1 µM; AID 652141; 81% of 5,600 active; shares compounds with FBA Mtb inh; in the data active means inhibition above about 10%
# Numbers without * were called inactive; i = inactive; . = no result shown; + = active, no number. Most compounds without a hit are left out; they make up all but 4.1% or so of the library. Unless noted, no stated cut-off is given here; in the data, active means inhibition above about 27%; inactive means the rest.
SMILES,Rv3671c inh,FBA Mtb inh,Vc quorum ag,RecA splice inh,GDH-TPI counter-1,UGM FP inh,Mtb FBA confirm,GDH-TPI counter-2
CN(C)CCNC(=O)C(=O)Nc1ccc2c(c1)N(S(=O)(=O)c1cccs1)CCC2,3,1,-6,-2,2,0,.,.
O=c1cc(C(F)(F)F)[nH]c2ccc(C(F)(F)F)cc12,-5,35*,-1,1,5,1,65*,50*
O=C(Nc1cc(S(=O)(=O)N2CCCCC2)ccc1Cl)c1ccccc1NS(=O)(=O)c1ccc(F)cc1,-10,33*,i,2,8,1,-7,-6
O=C1c2cnc3ncnn3c2CC2c3ccccc3CCN12 (stereo unspecified),13,58*,0,-25,-3,0,23,18*
CCOC(=O)Cc1csc(NC(=O)c2ccc(N3CCOCC3)cc2[N+](=O)[O-])n1,-18,2,i,.,16,1,.,.
CCNC(=O)N1Cc2ccccc2-n2nncc2C1,.,1,0,.,0,.,.,.
O=C(Nc1ccc(-c2nc3ccccc3[nH]2)cc1)c1ccccc1NS(=O)(=O)c1ccc(F)cc1,-108,87*,0,25,31*,3,+,+
O=C(NC(Cc1c[nH]c2ccccc12)C(=O)O)c1cccc(S(=O)(=O)N2CCCCC2)c1 (stereo unspecified),.,3,i,.,7,.,.,.
CCN(CC)C(=O)c1cc2c(=O)n3cccc(C)c3nc2s1,4,69*,1,-15,12,1,148*,143*
Cc1cccn2c(=O)c3cc(C(=O)N4CCOCC4)n(C)c3nc12,3,66*,i,-22,17,-3,-10,-11
N#Cc1cnn2c3c(cnc12)C(=O)N1CCc2ccccc2C1C3 (stereo unspecified),7,27*,0,-27,-6,0,87*,64*
CCOc1ccc(-c2[nH]nc3c2C(c2cccnc2)C(C#N)=C(N)O3)cc1 (stereo unspecified),11,1,5,.,3,0,.,.
CCCCN(C)CCNC(=O)c1cc2c(-c3ccccc3F)nn(C)c2s1,6,46*,i,-2,6,2,38*,32*
COc1cccc(NC(=O)C2(C)CCN2CC2CCCCC2)c1 (stereo unspecified),.,-4,0,.,-3,.,.,.
O=C(NCc1ccc(F)c(F)c1)C1Cc2c(-c3ccc4c(c3)OCO4)ccnc2O1 (stereo unspecified),.,49*,i,.,-2,.,177*,136*
CSc1ccc(CN(C)C(=O)c2cc(Cl)c3c(c2)OCCO3)cc1,3,-2,0,.,-5,0,.,.
CC(=O)Nc1cc(-c2ccc(CO)cc2)cn2c(-c3ccc(F)c(Cl)c3)cnc12,.,6,1,.,-1,.,.,.
CCN1CCCC1CNC(=O)c1cc2c(-c3cccc(OC)c3)nn(C)c2s1 (stereo unspecified),-1,36*,i,-1,2,2,100*,59*
CCC1(c2ccc(F)cc2)NC(=O)N(CC(=O)N2CCN(C(=O)c3ccco3)CC2)C1=O (stereo unspecified),0,-4,i,.,-4,1,.,.
CC(OC(=O)c1ccc(C#N)cc1)C(=O)Nc1ccc(Cl)cn1 (stereo unspecified),.,2,i,.,6,.,.,.
Cc1ccccc1N1CCN(S(=O)(=O)c2nnc(NC(=O)CC(C)C)s2)CC1,-1,0,0,0,2,0,.,.
COc1ccc(C(=O)Cn2cnc3ccc(Cl)cc3c2=O)cc1F,-9,-3,-3,1,7,-1,.,.
CCCN1CCN(C(c2cc3cc4c(cc3[nH]c2=O)OCO4)c2nnnn2C(C)(C)C)CC1 (stereo unspecified),-4,66*,0,-7,12,2,58*,-3
CCc1ccc(C(=O)Cn2ncc(Cl)c(Cl)c2=O)cc1,-9,2,i,15,9,1,.,.
CCN1CCN(CC(O)COc2ccc3c(C)cc(=O)oc3c2)CC1 (stereo unspecified),-4,53*,2,0,7,1,+,+
SMILES,Rv3671c inh,FBA Mtb inh,Vc quorum ag,RecA splice inh,GDH-TPI counter-1,UGM FP inh,Mtb FBA confirm,GDH-TPI counter-2
O=C(Cc1ccc(F)cc1)Nc1ccc2[nH]ncc2c1,11,-2,0,0,-2,0,.,.
CCN(CC)S(=O)(=O)c1ccc(N/N=C/c2cc(OC)ccc2O)nc1,-3,-3,0,10,18,1,.,.
COC(=O)Nc1c(-c2ccccc2)nc2ccccn12,0,75*,i,-4,2,-2,188*,140*
O=S(=O)(NCCCSc1ccccc1)c1ccccc1F,-9,-2,0,1,4,1,.,.
COC(=O)Nc1c(-c2ccccc2)nc2ccc(C)cn12,-3,65*,0,2,3,3,120*,116*
COc1cccc(CC(NC(C)=O)C(=O)NC2CCN(c3nc(C)cc(C)c3C#N)CC2)c1 (stereo unspecified),-6,29*,.,-2,-3,-1,58*,52*
COc1cc(-c2cc(NC=O)c3ncc(-c4cccc(C(F)(F)F)c4)n3c2)cc(OC)c1OC,.,5,0,.,5,.,.,.
C#CCOCCOCCOCCNc1nc(N2CCN(C(=O)Cn3cc(CCO)nn3)CC2)nc(N2CCN(C(=O)[C@H](C)n3cc(CCCN=C(N)N)nn3)CC2)n1,.,-1,i,.,-5,.,.,.
COc1cccc(-c2cc3nc(-c4ccccc4)cc(N4CCC5(CC4)OCCO5)n3n2)c1,-28,65*,i,-2,3,-1,1,-4
COc1cccc(-c2cnc3c(NC=O)cc(-c4ccccc4Oc4ccccc4)cn23)c1,.,0,-1,.,3,.,.,.
Nc1cnccc1C(=O)O,-3,6,i,-12,9,4,.,.
COc1ccccc1-c1cc2nc(-c3ccccc3)cc(N3CCN(C(=O)c4ccco4)CC3)n2n1,.,48*,-2,.,6,.,54*,43*
Clc1ccc(-c2cnc3cccnn23)cc1,.,51*,0,.,7,.,+,+
C[C@H](CO)N1C[C@H](C)[C@@H](CN(C)C(=O)Cc2ccccc2)OCCCC[C@H](C)Oc2ccc(NC(=O)NC3CCCCC3)cc2C1=O,.,0,-1,.,1,.,.,.
O=C(Nc1ccc2nc([C@H]3C[C@H](O)[C@@H](CO)O3)[nH]c2c1)NC(c1ccccc1)c1ccccc1,.,0,0,.,4,.,.,.
OCc1ccccc1-c1nc(NCC2CC2)nc2ccsc12,.,72*,0,.,10,.,63*,55*
CCN(C(=O)c1ccc2c(OC)n(CC)nc2c1)c1ccc(OC)cc1,1,31*,i,-27,3,1,-3,-5
Cc1ccc(S(=O)(=O)N(C)C[C@H]2Oc3cc(C#Cc4ccccc4)ccc3S(=O)(=O)N([C@H](C)CO)C[C@@H]2C)cc1,.,1,0,.,10,.,.,.
O=C(Nc1cccc2ccccc12)N1Cc2ccccc2-n2nncc2C1,.,30*,i,.,7,.,133*,91*
CCc1cc(-c2nnn(CCC3COCCO3)c2CC)cc(CC)c1-c1cn(CCc2c[nH]c3ccccc23)nn1 (stereo unspecified),.,-1,0,.,-1,.,.,.
